The text below walks through data of PubChem BioAssay (Tox21).

A number with no mark means an inactive call. Entries that show only a call come without a potency. Activity calls are given as the source filed them. The call rests on the fitted dose curve; in most records, active means well fitted activation curve with a large enough effect in the signal ratio in the repeat runs (not every such curve was filed as active); inconclusive means weak or mixed curves, or effect the other way; inactive means no such curve, though single readings can be large or run the other way; the % refers to the signal ratio.
Potency means the concentration at half of the fitted maximal effect.

Glucocorticoid receptor (Homo sapiens), sequence (P04150 whole entry, looked up): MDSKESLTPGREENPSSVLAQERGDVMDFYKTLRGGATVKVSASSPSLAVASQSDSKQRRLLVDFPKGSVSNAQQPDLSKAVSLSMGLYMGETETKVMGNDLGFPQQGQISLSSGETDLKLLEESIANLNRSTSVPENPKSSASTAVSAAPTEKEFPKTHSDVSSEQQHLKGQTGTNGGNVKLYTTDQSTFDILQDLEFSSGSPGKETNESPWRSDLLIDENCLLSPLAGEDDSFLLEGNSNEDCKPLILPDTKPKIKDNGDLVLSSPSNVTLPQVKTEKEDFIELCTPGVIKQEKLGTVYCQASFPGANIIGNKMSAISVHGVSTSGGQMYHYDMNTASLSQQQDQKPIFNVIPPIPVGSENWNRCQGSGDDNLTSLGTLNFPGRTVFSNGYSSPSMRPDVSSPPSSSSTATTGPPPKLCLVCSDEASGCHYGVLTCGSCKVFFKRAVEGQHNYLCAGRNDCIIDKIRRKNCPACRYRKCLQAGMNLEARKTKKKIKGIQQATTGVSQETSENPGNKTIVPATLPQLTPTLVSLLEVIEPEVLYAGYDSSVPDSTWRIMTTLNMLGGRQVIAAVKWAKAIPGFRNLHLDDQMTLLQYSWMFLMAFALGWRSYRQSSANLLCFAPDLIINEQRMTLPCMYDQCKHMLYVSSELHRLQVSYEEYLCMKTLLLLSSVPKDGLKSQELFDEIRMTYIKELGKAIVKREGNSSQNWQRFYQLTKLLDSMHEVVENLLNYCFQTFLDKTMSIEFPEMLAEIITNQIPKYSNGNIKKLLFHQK

The assay has as its target Glucocorticoid receptor (Homo sapiens) (UniProt P04150). The assay is described as follows: qHTS assay to identify small molecule agonists of the glucocorticoid receptor (GR) signaling pathway (AID 720691). The conditions noted are these: GR-bla HeLa, beta-lactamase reporter ratio, 18 h; series mostly up to 62.4 µM. An excerpt:
U.S. Tox21 Program National Center for Advancing Translational Sciences [NCATS] NIH Chemical Genomics Center [NCGC] U.S. Environmental Protection Agency [EPA] National Institutes of Environmental Health Sciences [NIEHS] National Toxicology Program [NTP] U.S. Food and Drug Administration [FDA] Tox21 Assay Overview: The Glucocorticoid receptor (GR) is one of the members of the nuclear receptor family of ligand-dependent transcription factors. GR plays a critical role in carbohydrate, protein and lipid metabolisms and programmed cell death. CellSensor GR-bla HeLa cell line (Invitrogen) contains a beta-lactamase reporter gene under the control of the glucocorticoid response element stably integrated into HeLa cells, a cervical cancer cell line that expresses glucocorticoid receptor. The activation of the reporter gene under culture conditions can be detected by fluorescence intensity. This cell line has been used to screen the Tox21 10K compound library and to identify the compounds that activate the GR signaling.
Tox21 Assay Protocol Summary: The GR-bla HeLa cells were dispensed at 1500 cells/6 ul/well in 1536-well black wall/clear bottom plates using a Multidrop Combi (ThermoFisher Scientific, Waltham, MA) dispenser. After the assay plates were incubated at a 37 C/5% CO2 incubator for 4 hours, 23 nL of compounds dissolved in DMSO, positive controls or DMSO only was transferred to the assay plate by a pintool station (Kalypsys, San Diego, CA). The plates were incubated at 37 C for 18 hours. After 1 uL of LiveBLAzerTM B/G FRET substrate was added using a Flying Reagent Dispenser (Aurora Discovery, San Diego, CA), the plates were incubated at room temperature for 2 hours, and fluorescence intensity was measured by an Envision plate reader (PerkinElmer, Shelton, CT).
(In general: qHTS replaces the single test concentration by a dilution series.)
Regarding `CCCCCCCCCCCCN=C(N)N`, the activation was -0.603% [at 3.1 µM].
Turning to `C[C@]12CC[C@H]3[C@@H](CCC4=CC(=O)CC[C@@H]43)[C@@H]1CC[C@@H]2OC(=O)CCc1ccccc1`, the Potency result is “inactive”.
In the case of `c1ccc2sc(SNC3CCCCC3)nc2c1`, the Potency entry was “inactive”.
As to `CC(Oc1cccc(Cl)c1)C(=O)O` (stereo not given), the Potency entry is “inactive”.
As to `CC(=O)OC(c1ccccc1)C(Cl)(Cl)Cl` (stereo not given), the Potency result is “inactive”.
Take `CCC(C)Cl` (stereo not given): the Potency result is “inactive”.
Same read-out and setting: the entry for `CCCCCCCCP(=O)(O)O` is “inactive”.
The same measure, in the same setting: as for `CCCCCCCCCCCCCCCl`, the entry is “inactive”.
The same measure, in the same setting: as for `Clc1ccccc1`, the entry is “inactive”; as for `CCCN(CCOc1c(Cl)cc(Cl)cc1Cl)C(=O)n1ccnc1`, “inactive”; as for `CCC1CCC(=O)O1` (stereo not given), “inactive”.
Regarding `CN1CC[C@]23c4c5ccc(O)c4O[C@H]2[C@@H](O)CC[C@H]3[C@H]1C5`, the Potency entry is “inactive”.
As to `Cc1ccc(N)c(C)c1`, the Potency entry is “inactive”.
With `CC(C)(c1ccccc1)c1cc(-n2nc3ccccc3n2)c(O)c(C(C)(C)c2ccccc2)c1`, the Potency entry is “inactive”.
In the case of `O=P(OCC(Br)CBr)(OCC(Br)CBr)OCC(Br)CBr` (stereo not given), the Potency result is “inactive”.
On to `COC1=CC(=O)O[C@@H](/C=C/c2ccc3c(c2)OCO3)C1`, for which the Potency result was “inactive”.
On the same count and under the same terms, the entry for `Nc1ccccc1C(=O)OCCc1ccccc1` is “inactive”.
As for `C=CC(=O)NC(C)(C)CC(C)=O`, the Potency entry was “inactive”.
Turning to `CCSCc1ccccc1OC(=O)NC`, the Potency result was “inactive”.
Take `C=CCN1C[C@H](C)N([C@H](c2ccc(C(=O)N(CC)CC)cc2)c2cccc(OC)c2)C[C@H]1C`: the Potency entry was “inactive”.
In the case of `CC[N+]1(C)CCCC(OC(=O)C(O)(c2ccccc2)c2ccccc2)C1` (stereo not given), the Potency result was “inactive”.
Turning to `CN1C(=O)CN=C(c2ccccc2)c2cc([N+](=O)[O-])ccc21`, the Potency was 338 nM [inconclusive] (active).
Same read-out and setting: the entry for `CN[C@@H](C)[C@H](O)c1ccccc1` is “inactive”.
For the molecule `CC(C)(C)NCC(O)c1ccccc1Cl` (stereo not given), the Potency result is “inactive”.
Turning to `CCOP(=S)(S)OCC`, the Potency entry was “inactive”.
As to `OC[P+](CO)(CO)CO`, the Potency entry is “inactive”.
Turning to `CCCC[N+]1(C)[C@@H]2CC(OC(=O)[C@H](CO)c3ccccc3)C[C@H]1[C@@H]1O[C@@H]12` (stereo not given in full), the Potency result is “inactive”.
Turning to `C[N+]1(CCF)[C@@H]2CC[C@H]1CC(OC(=O)C(O)(c1ccccc1)c1ccccc1)C2` (stereo not given in full), the Potency entry is “inactive”.
With `Cc1cnc(C2=NC(C)(C(C)C)C(=O)N2)c(C(=O)O)c1` (stereo not given), the Potency entry was “inactive”.
Turning to `O=C(CCl)CCl`, the Potency result is “inactive”.
With `O=C1NC(=O)C(=O)C(=O)N1`, the Potency entry was “inactive”.
Regarding `CCC1(CC)C(=O)NC(=O)NC1=O`, the Potency result is “inactive”.
The same measure, in the same setting: the entry for `Nc1ccc2c(c1)Cc1ccccc1-2` is “inactive”; for `CCOC(=O)c1cncn1C(C)c1ccccc1` (stereo not given) it is “inactive”; for `CCCBr` it is “inactive”.
As for `OCCCl`, the Potency result is “inactive”.
The same measure, in the same setting: as for `C=CC(C)(CCC=C(C)C)OC(=O)c1ccccc1N` (stereo not given), the entry is “inactive”; as for `C=CCOC(=O)C(C)(C)OC(=O)c1cc(-n2c(=O)cc(C(F)(F)F)n(C)c2=O)ccc1Cl`, “inactive”; as for `CCOP(=O)(O)C(N)=O`, “inactive”.
For the molecule `COc1ccccc1N1CCNCC1`, the Potency result is “inactive”.
